Data reported in PubChem BioAssay (NCI).
The panel holds about 83,000 compounds, 20% with a hit somewhere; the sample as a whole holds those more often.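 Step 1: grow cells in 96-well plates. Step 2: add test compound at a single concentration. Step 3: incubate 48 h. Step 4: record percent growth.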 Activity calls are given as the source filed them. Rule for the calls: active = growth percent below 10; inactive = the rest.

How the values were obtained:
Assay in all cases: NCI-60 one-dose screen, 48 h (100 = growth as untreated, 0 = no growth, -100 = all killed)
Conditions in all cases: 10 µM unless noted
SR leukemia = system: SR leukemia
OVCAR-8 ovarian = system: OVCAR-8 ovarian
OVCAR-5 ovarian = system: OVCAR-5 ovarian
OVCAR-4 ovarian = system: OVCAR-4 ovarian
SK-OV-3 ovarian = system: SK-OV-3 ovarian
IGROV1 ovarian = system: IGROV1 ovarian
OVCAR-3 ovarian = system: OVCAR-3 ovarian
HS 578T breast = system: HS 578T breast
NCI/ADR-RES ovarian = system: NCI/ADR-RES ovarian
T-47D breast = system: T-47D breast
MDA-MB-435 melanoma = system: MDA-MB-435 melanoma
SW-620 colon = system: SW-620 colon
MCF7 breast = system: MCF7 breast
HCT-116 colon = system: HCT-116 colon
HCC-2998 colon = system: HCC-2998 colon
KM12 colon = system: KM12 colon
BT-549 breast = system: BT-549 breast

Measured: growth

COc1cc(Cl)cc(-c2nn(-c3cccc(NC(=O)c4cc(C(F)(F)F)cc(C(F)(F)F)c4)c3)cc2-c2ccncc2)c1
inactive: SR leukemia 41% | OVCAR-8 ovarian 55.4% | OVCAR-5 ovarian 83% | OVCAR-4 ovarian 72.1% | SK-OV-3 ovarian 83.4% | IGROV1 ovarian 100% | OVCAR-3 ovarian 25.5% | HS 578T breast 81.1% | NCI/ADR-RES ovarian 67.8% | T-47D breast 53.4% | MDA-MB-435 melanoma 80% | SW-620 colon 86.2% | MCF7 breast 57.8% | HCT-116 colon 35.2% | HCC-2998 colon 78.3% | KM12 colon 55.5%

Nc1c(C(=O)Nc2cccc(Cl)c2)sc2nc3c(cc12)C(O)CCC3 (stereo unspecified)
inactive: OVCAR-8 ovarian 36.8% | OVCAR-5 ovarian 51.2% | OVCAR-4 ovarian 52.7% | SK-OV-3 ovarian 35.4% | IGROV1 ovarian 31.1% | HS 578T breast 24.5% | T-47D breast 52.3% | BT-549 breast 56% | SW-620 colon 43.9% | MCF7 breast 17.8% | HCT-116 colon 19.1% | HCC-2998 colon 24.9% | KM12 colon 26.9%
active: SR leukemia 8.19% | OVCAR-3 ovarian -33.4% | NCI/ADR-RES ovarian 8.73% | MDA-MB-435 melanoma -37.5%

Clc1ccc2c(c1)C(Br)c1cc(Cl)cc(Cl)c1-2 (stereo unspecified)
inactive: OVCAR-8 ovarian 101% | OVCAR-5 ovarian 84.4% | OVCAR-4 ovarian 88.5% | SK-OV-3 ovarian 80% | IGROV1 ovarian 57.1% | OVCAR-3 ovarian 91.7% | HS 578T breast 65.1% | NCI/ADR-RES ovarian 96.1% | T-47D breast 73% | BT-549 breast 87.3% | MDA-MB-435 melanoma 85.7% | SW-620 colon 60.4% | MCF7 breast 69% | HCT-116 colon 65.4% | KM12 colon 98.3%
active: SR leukemia -4.33%

COC(=O)Nc1ccc2ccc3c(NC(=O)OC)ccc4ccc1c2c43 (tested in a mixture with another compound)
inactive: SR leukemia 24.1% | OVCAR-8 ovarian 66.5% | OVCAR-5 ovarian 76.2% | OVCAR-4 ovarian 87.9% | SK-OV-3 ovarian 72% | IGROV1 ovarian 51.1% | OVCAR-3 ovarian 70.5% | NCI/ADR-RES ovarian 36.6% | T-47D breast 49.6% | BT-549 breast 63.2% | SW-620 colon 39.4% | MCF7 breast 31.4% | HCT-116 colon 21.7% | HCC-2998 colon 57.9% | KM12 colon 32.7%
active: MDA-MB-435 melanoma -22.3%

O=C1Nc2ccc(C(=O)O)c(O)c2C1=O
inactive: SR leukemia 105% | OVCAR-8 ovarian 107% | OVCAR-5 ovarian 95.3% | OVCAR-4 ovarian 112% | SK-OV-3 ovarian 110% | IGROV1 ovarian 111% | OVCAR-3 ovarian 113% | HS 578T breast 108% | NCI/ADR-RES ovarian 106% | T-47D breast 106% | BT-549 breast 106% | MDA-MB-435 melanoma 106% | SW-620 colon 104% | MCF7 breast 104% | HCT-116 colon 108% | HCC-2998 colon 117% | KM12 colon 106%

c1ccc(Nc2ccc(Nc3nc(-c4ccccc4)nc4ccccc34)cc2)cc1
inactive: SR leukemia 52.1% | OVCAR-8 ovarian 76.3% | OVCAR-5 ovarian 81.5% | OVCAR-4 ovarian 94.1% | SK-OV-3 ovarian 107% | IGROV1 ovarian 96.7% | OVCAR-3 ovarian 101% | HS 578T breast 92.9% | NCI/ADR-RES ovarian 79% | T-47D breast 47.9% | BT-549 breast 93.8% | MDA-MB-435 melanoma 87.5% | SW-620 colon 75.7% | HCT-116 colon 74.9% | HCC-2998 colon 89% | KM12 colon 36.4%

O=C(C(=O)N1CCOCC1)c1cn(CCCn2cc(C(=O)C(=O)N3CCOCC3)c3ccccc32)c2ccccc12
inactive: SR leukemia 103% | OVCAR-8 ovarian 104% | OVCAR-5 ovarian 102% | OVCAR-4 ovarian 109% | SK-OV-3 ovarian 111% | IGROV1 ovarian 107% | OVCAR-3 ovarian 119% | NCI/ADR-RES ovarian 109% | T-47D breast 94.7% | BT-549 breast 104% | MDA-MB-435 melanoma 111% | SW-620 colon 115% | MCF7 breast 95.4% | HCT-116 colon 98.4% | HCC-2998 colon 108% | KM12 colon 110%

COc1cccc(/C=N\NC(=O)c2ccncc2)c1O
inactive: SR leukemia 21% | OVCAR-8 ovarian 58.7% | OVCAR-5 ovarian 67% | OVCAR-4 ovarian 31.7% | SK-OV-3 ovarian 56.8% | IGROV1 ovarian 65.1% | OVCAR-3 ovarian 13.6% | NCI/ADR-RES ovarian 25.3% | T-47D breast 28.2% | BT-549 breast 49.8% | MDA-MB-435 melanoma 83% | SW-620 colon 62.5% | MCF7 breast 26.5% | HCT-116 colon 11.6% | HCC-2998 colon 57.2% | KM12 colon 62.6%

COc1c(O)cc2c(c1CC=C(C)C)OC(=O)c1c(cc(O)c(CC=C(C)C)c1O)O2
active: SR leukemia -21.4% | NCI/ADR-RES ovarian -13.7% | KM12 colon 7.76%
inactive: OVCAR-8 ovarian 42.4% | OVCAR-5 ovarian 72% | OVCAR-4 ovarian 43.8% | SK-OV-3 ovarian 86.7% | IGROV1 ovarian 69.6% | OVCAR-3 ovarian 34.2% | T-47D breast 49.3% | BT-549 breast 78.2% | MDA-MB-435 melanoma 60.3% | SW-620 colon 27.3% | MCF7 breast 10.6% | HCT-116 colon 26.8% | HCC-2998 colon 24.5%
